Compound activity deposited in PubChem by National Center for Advancing Translational Sciences (NCATS).
Most compounds without a hit are left out; they make up all but 18% or so of the library.
DT40 TDP1 no CPT – qHTS for Inhibitors of human tyrosyl-DNA phosphodiesterase 1 (TDP1): qHTS in cells in absence of CPT | Potency, µM (top dose mostly 46.2 µM), hits mostly inhibitors | DT40 Tdp1-/- hTDP1 cells, no CPT, ATP luminescence, 48 h | 15% of 420,000 active; note: nearly all actives have a fitted effect of over 55% in size
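Growth of hTDP1-complemented DT40 Tdp1-knockout cells is measured by ATP luminescence after at least 48 hr compound exposure at 37 °C, with DMSO substituting for the 20 nM CPT used in the parallel screen.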
TGFb SMAD3 inh – inhibitors of TGF-b signaling. HepG2 CAGA-GFP TGF-b/SMAD3 reporter, GFP fluorescence, 18 h; TGF-beta stimulated, 500 pg/mL final. Potency, µM (top dose mostly 46.1 µM), most hits filed as inhibitors. 1.2% of 410,000 active; note: nearly all actives have a fitted effect of over 65% in size
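Smad-responsive CAGA-GFP expression was quantified in HEPG2 cells exposed to compounds and 500 pg/mL final TGF-beta for 18 h at 37 degrees C; unstimulated wells defined full inhibition.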
HepG2 viability – kills HepG2 cells in TGF-b inhibitor counter-screen. HepG2 CAGA-GFP viability, ATP luminescence, 18 h. AID 588856. 0.76% of 410,000 active. Potency, µM (highest dose often 46.1 µM), hits mostly cytotoxic
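HepG2 CAGA-GFP cells (1000/well, DMEM with 1% FBS) received compound, then TGF-beta at 500 pg/mL final, and were incubated 18 hours at 37 degrees C. Viability was read by CellTiter-Glo luminescence. Media-only wells were set as complete cell-killing and DMSO as no toxicity.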
TDP1 block – inhibitors of human tyrosyl-DNA phosphodiesterase TDP1 | recombinant TDP1, AlphaScreen DNA substrate cleavage | Potency, µM (titrated, usually from 130 µM), usual class: inhibitors | 0.28% of 350,000 active; note: nearly all actives have a fitted effect of over 40% in size
Target sequence (Q9NUW8 whole entry, looked up): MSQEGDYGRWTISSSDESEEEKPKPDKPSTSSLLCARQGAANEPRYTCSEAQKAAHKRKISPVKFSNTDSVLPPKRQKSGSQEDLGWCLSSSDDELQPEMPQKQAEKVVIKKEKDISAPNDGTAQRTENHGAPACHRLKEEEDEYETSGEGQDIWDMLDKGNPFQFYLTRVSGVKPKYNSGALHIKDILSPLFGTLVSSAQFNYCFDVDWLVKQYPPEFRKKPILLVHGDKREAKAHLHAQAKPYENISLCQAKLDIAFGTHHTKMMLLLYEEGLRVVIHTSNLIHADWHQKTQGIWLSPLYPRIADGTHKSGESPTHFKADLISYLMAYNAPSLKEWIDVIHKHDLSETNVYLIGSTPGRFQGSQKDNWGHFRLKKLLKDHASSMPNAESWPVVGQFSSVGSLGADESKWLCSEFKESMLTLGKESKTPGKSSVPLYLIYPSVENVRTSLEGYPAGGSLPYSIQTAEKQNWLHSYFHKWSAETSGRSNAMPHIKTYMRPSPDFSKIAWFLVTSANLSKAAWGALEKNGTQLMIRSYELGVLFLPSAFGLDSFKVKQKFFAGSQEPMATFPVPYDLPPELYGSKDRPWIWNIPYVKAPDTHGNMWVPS
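Recombinant human Tdp1 (E. coli-expressed, 1 nM final) preincubated with compounds 15 min at room temperature, then 5'-biotin/3'-phosphotyrosine-FITC DNA substrate (15 nM final) added for 5 min. AlphaScreen beads (10 ug/ml final) added 10 min; cleavage lowers signal.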
IL1B secr inh – inflammasome signaling inhibition, IL-1 beta readout. activity change, % at 57.5 µM. 4.7% of 360,000 active. THP-1 LPS/ATP IL-1B secretion, AlphaLISA, 16 h; stronger effect = lower value; in the data active = activity change below about -50%; inconclusive = mostly about -30% to -49%
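THP-1 cells pretreated 1 hr with compounds (up to 57.5 uM final), then stimulated with LPS (250 ng/mL final) plus ATP (1.25 mM final); secreted IL-1B measured by AlphaLISA after 16 hr, decreased signal indicating inhibition.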
DT40 TDP1 CPT – DT40-hTDP1 cell growth loss with CPT; AID 686979; Potency, µM (top dose mostly 46.2 µM), actives largely listed as inhibitors; 12% of 420,000 active; chicken DT40 Tdp1-/-;hTDP1 cells + 20 nM CPT, ATP luminescence, 48 h; note: nearly all actives have a fitted effect of over 55% in size
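Chicken DT40 Tdp1-/- cells stably complemented with human TDP1 were seeded at 400 cells/well in medium containing 20 nM camptothecin, exposed to pin-transferred compounds, and grown at 37 °C for at least 48 hr. Viability was read as ATP luminescence.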
Large screens that a line does not name were inactive. Unless noted, calls come from the whole dose curve; as a rule, active = well fitted curve in the direction sought with a large enough effect; inconclusive = small, poorly fitted or top-dose-only effect, or another doubt; inactive = no such curve, though single readings can be large; an effect the other way counts as inactive or inconclusive.

OCCCNc1nc(-c2ccc(Br)cc2)nnc1-c1ccc(Cl)cc1	DT40 TDP1 no CPT inconclusive, IL1B secr inh -57, DT40 TDP1 CPT 23µM
CCOc1ccc(N(C)S(=O)(=O)c2cc(-c3cc(C)no3)ccc2C)cc1	DT40 TDP1 no CPT inconclusive, DT40 TDP1 CPT inconclusive
Cn1cc(-c2nc3cnc(Oc4cccc(Cl)c4)nc3n(CCC#N)c2=O)c2ccccc21	none (no result: TGFb SMAD3 inh, HepG2 viability, TDP1 block, IL1B secr inh)
N#C/C(=C/c1ccc(N2CCCCCC2)o1)c1ccc(Cl)cc1	DT40 TDP1 no CPT 18µM, IL1B secr inh -102, DT40 TDP1 CPT 15µM
CC1Oc2ccccc2OC1(O)c1ccc2ccccc2n1 (stereo not drawn)	DT40 TDP1 no CPT inconclusive
COc1ccc(C(c2nnnn2Cc2ccc(F)cc2)N2CCN(c3ccccc3)CC2)cc1 (stereo not drawn)	DT40 TDP1 no CPT inconclusive, DT40 TDP1 CPT inconclusive
CN1CCN(C2=Nc3cc(F)ccc3Cc3ccccc32)CC1	DT40 TDP1 no CPT inconclusive, DT40 TDP1 CPT inconclusive (no result: TGFb SMAD3 inh, HepG2 viability, IL1B secr inh)
CCOCN(C(=O)Cn1cnc2ccccc21)c1c(C)cccc1CC	DT40 TDP1 no CPT 23µM, DT40 TDP1 CPT 21µM
Cc1c(-c2ccc(Cl)cc2)oc(=O)c2c(N)n(-c3ccccc3)nc12	DT40 TDP1 no CPT 7.3µM, TDP1 block 50µM, DT40 TDP1 CPT inconclusive
CCOC(=O)C1=C(N)Oc2cc(O)ccc2C1c1ccc(Br)cc1 (stereo not drawn)	TGFb SMAD3 inh inconclusive (no result: TDP1 block)
Clc1ccccc1/C=C/C=N/Nc1nc(N2CCOCC2)nc(N2CCOCC2)n1	DT40 TDP1 no CPT 23µM, DT40 TDP1 CPT 23µM
CC(Sc1nc2c(c(=O)[nH]1)CCCC2)C(=O)Nc1ccccc1C#N (stereo not drawn)	none
CC(NCC(=O)Nc1ccccc1C(=O)NC1CC1)c1ccc(Cl)cc1 (stereo not drawn)	DT40 TDP1 no CPT 12µM, IL1B secr inh inconclusive, DT40 TDP1 CPT inconclusive (no result: TDP1 block)
O=S(=O)(NC1CCCCC1N1CCN(c2ccc(F)cc2)CC1)c1ccccc1 (stereo not drawn)	DT40 TDP1 no CPT inconclusive, DT40 TDP1 CPT inconclusive
Cc1nc2ccc(C(=O)N3c4ccccc4CC3C)cc2s1 (stereo not drawn)	DT40 TDP1 no CPT inconclusive, DT40 TDP1 CPT 23µM
CCCCOc1ccc(C(O)C(CN2CCCCC2)c2ccccc2)cc1 (stereo not drawn)	DT40 TDP1 no CPT 23µM, IL1B secr inh inconclusive, DT40 TDP1 CPT 23µM
O=S(=O)(NC1CCc2ccccc21)c1ccccc1 (stereo not drawn)	DT40 TDP1 no CPT inconclusive (no result: TDP1 block)
Cn1ncc(C(=O)N2CCN(c3ccccc3F)CC2)c1C1CCN(C(=O)OC(C)(C)C)CC1	DT40 TDP1 CPT inconclusive (no result: IL1B secr inh)
CC(=O)NC(c1cccc(F)c1)c1nc(-c2csc3ccccc23)cs1 (stereo not drawn)	DT40 TDP1 no CPT inconclusive, DT40 TDP1 CPT 23µM (no result: TDP1 block)
CC1Cc2ccccc2N1C(=O)c1cccnc1 (stereo not drawn)	none
COc1ccc(/C=C2\C(=O)NCC(=O)N2C)cc1	DT40 TDP1 no CPT inconclusive, DT40 TDP1 CPT inconclusive (no result: TDP1 block)
CCOC(=S)SCC(=O)Nc1ncc(C)s1	DT40 TDP1 no CPT 23µM, TGFb SMAD3 inh inconclusive, IL1B secr inh -98, DT40 TDP1 CPT inconclusive
COc1cc(/C=N/NC(=O)c2ccc3c(c2)OCO3)ccc1O	none
O=C(NCC(F)(F)F)c1csc([C@@H]2O[C@H](CO)[C@H](O)[C@H](O)[C@H]2O)n1	none (no result: TDP1 block)
CCOC(=O)C1=C(Nc2ccc(OC)cc2)C(N)=NC1=N	DT40 TDP1 no CPT 1.3µM, DT40 TDP1 CPT 3.66µM (no result: TDP1 block)
COc1cccc(Cn2c(NCc3cccnc3)nc3c2c(=O)n(C)c(=O)n3C)c1	DT40 TDP1 no CPT 1µM, TGFb SMAD3 inh inconclusive, DT40 TDP1 CPT 1µM
